Test results: the OligoGym collection

What follows are sequences tested against DNAJA2 (assay: pooled miR-30 sensor sort-seq; sequence = guide strand). Details: shRNA.
Also: reference of the scale not given here.

Sequence | sensor-assay potency score (higher = more potent)
TAGAGCTTCAACAAGTCCTATT | -0.658
TTCAAGAATCTTGACTTCTTTA | -0.418
TTCTTCAGCTCGTTCTCGCTGG | -0.323
AATTATGTTAGGAACTTCCGGT | -0.0625
TTTCATGCCTTTGTCTACGTGG | -0.148
TACCTCATGTTCTTTCTCCTGT | 0.929
TATTTCACCACAATCTGACGTC | 0.583
TCGAGTGCTATCAAATTCCTGA | 0.237
TTGATAGTACTTCATATGCAAA | -1.43
TTTCTTTAAATTTGTCTCCTGC | 0.759
TAGTTCAGAAAGCTTGTCTGGG | 0.299
TATTCCTTGGCTAACTTTCTGT | -0.171

The sequences below were run against DNAJB11 in the same assay as above. Details: shRNA.

Sequence | sensor-assay potency score (higher = more potent)
TTCTTCACCATAAGTATCGTAC | -0.183
TTCGTCGCAGACCACCTCCTGG | -1.23
TTCGGAACCGTAAATCTCCAGG | -0.565
TTCACCATAAGTATCGTACTGT | 0.409
TATACCTTCTGCACTGACCCTT | 0.681
TCTTCCATAGCTTCGCTCCTGG | -0.0366
TCTATTTCTACTTCCAGCGTTC | -0.287
TTTGTGTACAAATCATCTCCTC | -0.115
TCTTATAGAAATCTCGTCCGGC | 0.334
TATTTCTGTCTTGCTGACGAGG | -1.05
TTGTGTACAAATCATCTCCTCT | -0.302
TTTGTTTCTAACTACTTCCACA | -0.721
